PP1 counter = PP1-alpha (human) inhibition in PP5 counter-screen | inhibition, % at 6.7 µM | P62136 | AID 2235 | purified PP1alpha, OMFP fluorescence | 0.9% of 320,000 active;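 active means inhibition above the mean inhibition of all tested compounds plus 3 SD, computed separately for each screening campaign, cut at about 15% in these data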
Target sequence (P62136 whole entry, looked up): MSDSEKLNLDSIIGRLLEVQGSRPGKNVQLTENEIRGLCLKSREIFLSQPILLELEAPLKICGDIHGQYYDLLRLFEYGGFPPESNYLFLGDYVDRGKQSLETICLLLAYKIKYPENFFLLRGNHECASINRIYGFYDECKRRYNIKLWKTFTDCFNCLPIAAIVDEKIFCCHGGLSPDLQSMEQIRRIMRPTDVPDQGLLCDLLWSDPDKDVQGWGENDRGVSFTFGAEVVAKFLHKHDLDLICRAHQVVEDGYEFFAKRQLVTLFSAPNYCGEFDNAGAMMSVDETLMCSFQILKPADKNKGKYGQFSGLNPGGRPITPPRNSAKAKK
ALR inh = human ALR oxidase inhibition via reduced H2O2; P55789; purified ALR, DTT oxidation, H2O2 HRP-luminol luminescence; inhibition, % (no concentration beside the values); 3.8% of 290,000 active; AID 485317;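 active means mean replicate inhibition above about 79%, with every replicate also reaching it, limit read from the data; inconclusive means only one of the two criteria met; inactive means mean below limit and not every replicate reaching it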
PP5 primary = PP5 (human) phosphatase inhibition | P53041 | purified PP5c, OMFP substrate fluorescence | inhibition, % at 6.7 µM | 0.18% of 320,000 active;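 active means inhibition above the campaign's mean inhibition across all tested compounds plus 3 SD, cut at about 9.5% in these data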
CSC inhib = cancer stem cell inhibition. cancer stem cell-like cells viability, luminescence. AID 2717. 1.1% of 300,000 active. inhibition, % at 7.5 µM; in the data active means inhibition above about 75%; inconclusive means no clear call, values can overlap the other calls; tested in HMLE shEcad cells
Calb FLC = affects C. albicans growth with fluconazole. C. albicans CaCi-2 (fluconazole-resistant clinical isolate) + fluconazole, Alamar Blue growth, 48 h. growth inhibition, % (concentration not given with the values). 0.57% of 300,000 active;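 active means growth inhibition above about 58% in most replicates, limit read from the data, passing the limit was not always enough; inconclusive means exactly half the replicates above a set limit; inactive means most replicates below a set limit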;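 further: all wells also contain fluconazole at 8 µg/ml as a sub-toxic cotreatment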
A number is an active result; n = inactive; u = inconclusive; x = no result shown. Hits are enriched below; roughly 5.4% of the tested compounds scored in any of these assays.

SMILES | PP1 counter | ALR inh | PP5 primary | CSC inhib | Calb FLC
COC(=O)c1sc(N2C(=O)C(O)=C(C(=O)c3ccc(C)o3)C2c2ccc(F)cc2)nc1C (centres undefined) | 16.7 | n | n | n | n
CCn1c(CNc2ccc(Cl)cc2)nnc1SCCN1CCCCC1 | n | 98.0 | n | n | n
CC(C)(C)c1ccccc1OCC(O)CN1CCN(c2ccccn2)CC1 (centres undefined) | n | n | n | n | n
O=C(N=Nc1c(O)[nH]c2ccc(Br)cc12)c1ccccc1-n1cccc1 | n | n | n | 80 | u
CCCCNC(=O)c1cn(C)c2ccc(S(=O)(=O)N3CCCC3)cc2c1=O | n | n | n | n | 85
c1ccc2c(c1)nc1n2CCS1 | n | n | n | x | n
CCS(=O)(=O)N1CCN=C1SCc1ccc(F)cc1 | n | 88.8 | n | n | n
Cc1ccn2cc(C(=O)Nc3ccc4c(c3)OCCO4)nc2c1 | n | n | n | n | n
COc1ccccc1CN1CCc2c([nH]c3ccccc23)C1 | n | n | n | n | n
NC(=O)c1ccc(NC(=O)COC(=O)CC(NC(=O)c2ccccc2Cl)c2ccccc2)cc1 (centres undefined) | n | n | n | n | n
CCOc1ccc(NC(=S)c2ccc3ccccc3n2)cc1 | n | n | n | n | n
CC(=O)N1CCN(c2ccc(NCc3ccc(F)cc3)cc2)CC1 | n | 99 | n | n | n
CCOC(=O)c1c(N)sc(C(=O)N2CCCCCC2)c1C | n | 83 | n | n | n
CC(=O)Oc1ccc(-c2ccc(C(=O)Nc3cccc(S(=O)(=O)N4CCOCC4)c3)cc2)cc1 | n | n | n | 93.4 | n
COc1ccc(Cn2nc(-c3ccccc3)c(N3CCCCC3)cc2=O)cc1 | n | n | n | n | n
Cc1ccc(NC(=O)OCCN2CCN(Cc3ccccc3)CCC2=O)cc1 | n | 92 | n | n | n
CCc1nc(C)c(-c2ccccc2)c(=O)[nH]1 | n | n | n | x | n
CCN(CC)C(=O)C1CCCN(c2ccc([N+](=O)[O-])cc2/C=N/NC(=O)c2cccc(Br)c2)C1 (centres undefined) | 17.2 | n | n | n | n
N=C1C(c2nc3ccccc3s2)=C(O)CN1Cc1ccco1 | n | 98 | n | n | n
NS(=O)(=O)c1ccc(CNC(=O)/C=C/c2ccccc2[N+](=O)[O-])cc1 | n | n | n | n | n
O=C(CN1CCN(Cc2ccc3c(c2)OCO3)CC1)Nc1ccc(F)cc1 | n | n | n | n | n
CC(=O)Nc1ccc(OCC(O)CN2CCN(c3cccc(Cl)c3)CC2)cc1 (centres undefined) | n | 99 | n | n | n
COc1ccc(CC(=O)NNS(=O)(=O)c2cccc([N+](=O)[O-])c2)cc1OC | n | x | n | x | n
CCN(CC)CCn1c2c(c(SCC(=O)Nc3cccc4ccccc34)nc1=O)CCC2 | n | 97 | n | n | n
O=C(Nc1ccc(F)c(Cl)c1)Nc1csc2ccccc12 | n | n | n | 77.4 | n
SMILES | PP1 counter | ALR inh | PP5 primary | CSC inhib | Calb FLC
Cc1nn(CC(O)CN2c3ccccc3Sc3ccccc32)c(C)c1Br (centres undefined) | n | n | n | n | n
CCc1c(O)nc(SCC(=O)N2CCOCC2)n(-c2ccccc2)c1=O | n | 96.1 | n | n | n
COc1ccc2c(c1)C(=O)[C@H](O)[C@@H](c1ccc(OC)c(Br)c1)O2 | n | n | n | 108 | n
C=CCn1c(SCC(N)=O)nnc1-c1cc(Br)ccc1O | n | 97 | n | n | n
Cc1cc(C)cc(Oc2ccc(N)cc2)c1 | n | 98.5 | n | n | n
O=C1CC(=C2c3ccccc3-c3ccccc32)C(=O)N1CCN1CCN(c2ccccc2)CC1 | 17.2 | n | n | n | n
CC(=O)NC1=NN(C(C)=O)C2(S1)C(=O)N(C(C)C)c1ccc(C)cc12 (centres undefined) | n | n | n | n | n
CCc1cccc(NC(=O)CSc2nc3c(c(=O)[nH]2)CCCC3)c1 | n | n | n | n | n
CCOC(=O)C1=C(C)N=c2s/c(=C/c3ccc(OCC(=O)O)cc3)c(=O)n2C1c1cc(OC)c(OC)c(OC)c1 (centres undefined) | n | n | n | x | n
CCOc1cc(/C=C(\C#N)C(=O)NCC2CCCO2)ccc1OCC(N)=O (centres undefined) | n | n | n | n | 105
O=C(NNc1ccc([N+](=O)[O-])cc1[N+](=O)[O-])c1ccco1 | n | 98 | n | n | n
Cn1c(N)c(-c2nc3cccnc3n2C)sc1=S | n | 92.1 | n | n | n
CC(C)CC(=O)c1c(O)c(C=O)c(O)c2c1O[C@@]1(C)[C@@H](C2)C[C@H]2C[C@@H]1C2(C)C | x | n | x | 107 | x
O=C(NC1CCC(O)CC1)c1cc(-c2ccco2)nc2ccccc12 (centres undefined) | n | n | n | n | n
COc1ccc(CC(=O)N2CCN(c3ccc(C4=NNC(=O)CC4C)cc3)CC2)cc1 (centres undefined) | n | 88 | n | n | n
CCSc1nnc2c(n1)OC=Nc1ccc(Br)cc1-2 | n | n | n | n | n
COc1ccc(NC(=O)CSc2nnc(Cc3ccc(C)cc3)c(=O)n2N)cc1OC | n | 90.9 | n | n | n

High-throughput results (PubChem)
